Measured values: PubChem BioAssay (NCATS)
Several values for one entry are separate records, joined by “and”; a condition that tells them apart may be missing. Equal entries are not always repeated. Records with an inconclusive call do not appear. A number with no mark means an inactive call. Activity calls are given as the source filed them. Calls come from the whole dose curve; as a rule, active = well fitted curve in the direction sought with a large enough effect; inconclusive = small, poorly fitted or top-dose-only effect, or another doubt; inactive = no such curve, though single readings can be large; an effect the other way counts as inactive or inconclusive.

What was measured:
[1] = Viability qHTS for spleen associated tyrosine kinase inhibitor (SYKi) naive MV4-11 cells (AID 1963823); details: MV4-11 AML viability, CellTiter-Glo luminescence, 72 h; series mostly up to 45 µM; note: nearly all actives have a fitted effect of over 40% in size; note: potency is the fitted concentration of half-maximal effect
Summary of the method: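 CellTiter-Glo luminescence, 10 min room-temperature incubation, gave viability. Cells: naive MV4-11 (500/well), treated 72 hr at 37 C, 5% CO2.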

[2] = Viability qHTS for spleen associated tyrosine kinase inhibitor (SYKi) drug resistant MV4-11 cells (AID 1963824); details: SYKi-resistant MV4-11 viability, CellTiter-Glo, 72 h; series mostly up to 45 µM; note: nearly all actives have a fitted effect of over 35% in size; note: potency is the fitted concentration of half-maximal effect
Summary of the method: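 SYK-inhibitor-resistant MV4-11 AML cells were seeded at 500 per well onto compound and cultured 72 hours (37 °C, 5% CO2). CellTiter-Glo was then added, and after 10 min at room temperature, luminescence gave viability.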

[3] = Cellular viability qHTS for adrenocortical cancer (ACC) cell line NCI-H295R (AID 1963990); details: CellTiter-Glo ATP luminescence, 48 h; series mostly up to 46.1 µM; note: nearly all actives have a fitted effect of over 60% in size; note: potency is the fitted concentration of half-maximal effect
Summary of the method: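 Luminescent ATP read-out (CellTiter-Glo, 20 min RT) after 48 h drug exposure of NCI-H295R cells; a titration up to 46 uM final. Data normalized to doxorubicin (100% inhibition) and DMSO (0%); 4-parameter fit gives IC50, max response.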

[4] = Cellular viability qHTS for adrenocortical cancer (ACC) cell line SW-13 (AID 1963989); details: SW-13 ACC cells viability, CellTiter-Glo, 48 h; activity (max response): stronger effect = lower value;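 note: cells grown in serum-free medium with ITS supplement; % is set by controls: 0 for no effect and ±100 for the full control effect; nearly all actives have a fitted effect of over 65% in size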
Summary of the method: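 SW-13 cells in ITS-supplemented serum-free DMEM were plated overnight, then exposed for 48 h at 37C to compound titrations (up to 46 uM final). Viability was read by CellTiter-Glo luminescence; four-parameter logistic fits gave IC50 and efficacy.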

[5] = Quantitative highthroughput screen to assess conditional lethalithy of NOMO1 cells grown in RPMI1640 with untreated serum (RPMI+s) (AID 1963876); details: NOMO1 AML cells in RPMI+serum, CellTiter-Glo viability, 48 h; series mostly up to 45.8 µM;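 note: 100% = DMSO wells and 0% = empty wells without cells; nearly all actives have a fitted effect of over 35% in size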
Summary of the method: (§1)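 Each medium arm—HPLM with 10% dialyzed FBS, or RPMI1640 with 5 mM glucose and 10% untreated or dialyzed FBS—was screened against an 11-point, 3-fold compound titration for 48 h at 37 °C, with CellTiter-Glo luminescence as endpoint.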

[6] = Quantitative highthroughput screen to assess conditional lethalithy of NOMO1 cells grown in RPMI1640 with dialyzed fetal bovine serum (RPMI+ds) (AID 1963877); details: NOMO1 in RPMI+dialyzed FBS viability, ATP luminescence, 48 h; series mostly up to 45.8 µM;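 note: 100% = DMSO control wells and 0% = empty wells; nearly all actives have a fitted effect of over 30% in size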
Summary of the method: as §1

[7] = Quantitative highthroughput screen to assess conditional lethalithy of NOMO1 cells grown in Human Plasma-Like Medium with dialyzed fetal bovine serum (HPLM+ds) (AID 1963878); details: NOMO1 AML cells in HPLM+ds, CellTiter-Glo viability, 48 h; series mostly up to 45.8 µM;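 note: 100% = DMSO wells and 0% = empty wells on each plate; nearly all actives have a fitted effect of over 35% in size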
Summary of the method: as §1

[8] = Quantitative highthroughput screen to assess conditional lethalithy of P12 Ichikawa cells grown in Human Plasma-Like Medium with dialyzed fetal bovine serum (HPLM+ds) (AID 1963879); details: ATP luminescence, 48 h; Potency: viability; series mostly up to 45.8 µM; note: nearly all actives have a fitted effect of over 35% in size; note: potency is the fitted concentration of half-maximal effect
Summary of the method: as §1

[9] = Quantitative highthroughput screen to assess conditional lethalithy of P12 Ichikawa cells grown in RPMI1640 with dialyzed fetal bovine serum (RPMI+ds) (AID 1963880); details: ATP luminescence, 48 h; Potency: P12-Ichikawa viability; series mostly up to 45.8 µM
Summary of the method: as §1

[10] = Quantitative highthroughput screen to assess conditional lethalithy of P12 Ichikawa cells grown in RPMI1640 with untreated serum (RPMI+s) (AID 1963881); details: ATP luminescence, 48 h; Potency: viability; series mostly up to 45.8 µM
Summary of the method: as §1

[11] = Quantitative highthroughput screen to assess conditional lethalithy of SEM cells grown in RPMI1640 with dialyzed fetal bovine serum (RPMI+ds) (AID 1963884); details: SEM B-ALL cells, RPMI+dialyzed FBS, CellTiter-Glo viability, 48 h; series mostly up to 45.8 µM
Summary of the method: as §1

[12] = Quantitative highthroughput screen to assess conditional lethalithy of SEM cells grown in Human Plasma-Like Medium with dialyzed fetal bovine serum (HPLM+ds) (AID 1963882); details: SEM B-ALL cells in HPLM+ds, CellTiter-Glo viability, 48 h; series mostly up to 45.8 µM; note: nearly all actives have a fitted effect of over 35% in size
Summary of the method: as §1

Question: Which Potency [1] does the source give for C/C(=C\c1csc(C)n1)[C@@H]1C[C@@H]2O[C@]2(C)CCC[C@H](C)[C@H](O)[C@@H](C)C(=O)C(C)(C)[C@@H](O)CC(=O)O1 here?
Answer: 0.0047 µM (active)

Question: And the Potency [2]?
Answer: 0.0047 µM (active)

Question: What about the Potency [3] of the same molecule?
Answer: 0.0282 µM (active)

Question: Which Potency [1] does the source give for CCC1(CC)C(=O)C=CNC1=O here?
Answer: inactive

Question: And the Potency [2]?
Answer: inactive

Question: What about the Potency [3] of the same molecule?
Answer: inactive

Question: For ClCc1cccc(Cl)c1, which Potency [1] is on record?
Answer: inactive

Question: What about the Potency [2] of the same molecule?
Answer: inactive

Question: What about the activity (max response) [4] of the same molecule?
Answer: 11%

Question: What about the Potency [3] of the same molecule?
Answer: inactive

Question: For NC(=O)CS(=O)C(c1ccccc1)c1ccccc1 (stereo unspecified), which Potency [1] is on record?
Answer: inactive

Question: And the activity (max response) [4]?
Answer: 12.6%

Question: What does the source list for c1ccc2c(c1)Sc1ccccc1N2CC1CN2CCC1CC2 (stereo unspecified)?
Answer: Potency [1]: 26.6 µM (active); Potency [2]: 26.6 µM (active); Potency [3]: 16.4 µM (active)

Question: For CCCCC1C(=O)NC(=O)N(C2CCCCC2)C1=O (stereo unspecified), which Potency [1] is on record?
Answer: inactive

Question: And the Potency [2]?
Answer: inactive

Question: And the Potency [3]?
Answer: inactive

Question: With C[C@](O)(COc1ccc(C#N)cc1)C(=O)Nc1ccc(C#N)c(C(F)(F)F)c1 as the molecule, how does the Potency [1] read?
Answer: 18.6 µM (active)

Question: And the Potency [5]?
Answer: inactive

Question: What about the Potency [6] of the same molecule?
Answer: inactive

Question: What about the Potency [7] of the same molecule?
Answer: inactive

Question: What about the Potency [8] of the same molecule?
Answer: inactive

Question: And the Potency [9]?
Answer: inactive

Question: What about the Potency [10] of the same molecule?
Answer: inactive

Question: And the Potency [3]?
Answer: 17.8 µM (active)

Question: Which Potency [1] does the source give for CC(Cc1ccccc1)NCc1ccccc1Cl (stereo unspecified) here?
Answer: inactive

Question: What about the activity (max response) [4] of the same molecule?
Answer: -8.69%

Question: What about the Potency [3] of the same molecule?
Answer: inactive

Question: Which results are given for CC(C)(C)NCC(O)c1cc(Cl)c(N)c(C(F)(F)F)c1 (stereo unspecified)?
Answer: Potency [1]: inactive; Potency [2]: inactive; activity (max response) [4]: 9.74%; Potency [3]: inactive

Question: With C[C@@H]1CC[C@@]2(OC1)O[C@H]1C[C@H]3[C@@H]4CC=C5C[C@@H](O[C@@H]6O[C@H](CO)[C@@H](O[C@@H]7O[C@@H](C)[C@H](O)[C@@H](O)[C@H]7O)[C@H](O)[C@H]6O[C@@H]6O[C@@H](C)[C@H](O)[C@@H](O)[C@H]6O)CC[C@]5(C)[C@H]4CC[C@]3(C)[C@H]1[C@@H]2C as the molecule, how does the Potency [1] read?
Answer: 1.66 µM (active)

Question: What about the Potency [2] of the same molecule?
Answer: 1.66 µM (active)

Question: And the Potency [3]?
Answer: 2.24 µM (active)

Question: Which Potency [1] does the source give for CC[C@H]1C[C@H]2[C@@H]3CCC4=CC(=O)CC[C@@H]4[C@H]3CC[C@]2(C)[C@H]1O here?
Answer: 18.8 µM (active)

Question: And the activity (max response) [4]?
Answer: -16.6%

Question: Which Potency [1] does the source give for C#C[C@]1(O)C=C[C@H]2[C@@H]3CCC4=CC(=O)CC[C@@H]4[C@H]3CC[C@@]21CC here?
Answer: inactive

Question: And the activity (max response) [4]?
Answer: -4.27% and 2.85%

Question: Which Potency [1] does the source give for CC(C)=CC1C(C(=O)OCc2cccc(Oc3ccccc3)c2)C1(C)C (stereo unspecified) here?
Answer: inactive

Question: What about the activity (max response) [4] of the same molecule?
Answer: 3.55%

Question: What about the Potency [3] of the same molecule?
Answer: inactive

Question: For c1ccc2c(c1)Nc1ccccc1S2, which Potency [1] is on record?
Answer: inactive

Question: And the activity (max response) [4]?
Answer: -23.4%

Question: With c1ccc2c(c1)sc1ccccc12 as the molecule, how does the Potency [1] read?
Answer: inactive

Question: And the activity (max response) [4]?
Answer: 0.898%

Question: Which Potency [1] does the source give for CCN1CCN(C(=O)Cc2ccc(Nc3ncc(F)c(Nc4ccc(C(=O)Nc5ccccc5Cl)cc4)n3)cc2)CC1 here?
Answer: 0.468 µM (active)

Question: What about the Potency [11] of the same molecule?
Answer: 4.69 µM (active)

Question: And the Potency [3]?
Answer: 3.55 µM (active)

Question: Which results are given for C/C1=C/C[C@@H](/C(C)=C/c2csc(C)n2)OC(=O)C[C@H](O)C(C)(C)C(=O)[C@H](C)[C@@H](O)[C@@H](C)CCC1?
Answer: Potency [1]: 0.0332 µM (active); Potency [2]: 0.0332 µM (active); Potency [3]: 0.0224 µM (active)

Question: Which Potency [1] does the source give for O=C(Oc1ccc([N+](=O)[O-])cc1)N1CCC(C(O)(c2ccc3c(c2)OCO3)c2ccc3c(c2)OCO3)CC1 here?
Answer: inactive

Question: What about the Potency [5] of the same molecule?
Answer: inactive

Question: What about the Potency [6] of the same molecule?
Answer: inactive

Question: And the Potency [8]?
Answer: 14.8 µM (active)

Question: What about the Potency [9] of the same molecule?
Answer: inactive

Question: What about the Potency [10] of the same molecule?
Answer: inactive

Question: What about the Potency [12] of the same molecule?
Answer: inactive

Question: What about the activity (max response) [4] of the same molecule?
Answer: 5.03%

Question: What about the Potency [3] of the same molecule?
Answer: inactive

Question: Which results are given for Cc1ncc(CNC(=O)N(CCCl)N=O)c(N)n1?
Answer: Potency [1]: inactive; Potency [2]: inactive; activity (max response) [4]: 2.91%; Potency [3]: inactive

Question: Which Potency [1] does the source give for CO/C=C(/C(=O)OC)c1ccccc1Oc1cc(Oc2ccccc2C#N)ncn1 here?
Answer: 13.7 µM (active)

Question: And the Potency [2]?
Answer: 8.63 µM (active)

Question: What about the Potency [3] of the same molecule?
Answer: 7.94 µM (active)

Question: With CC(=O)OC[C@H]1O[C@@H]([S-])[C@H](OC(C)=O)[C@@H](OC(C)=O)[C@@H]1OC(C)=O.CC[PH+](CC)CC.[Au] as the molecule, how does the Potency [1] read?
Answer: 0.209 µM (active)

Question: What about the Potency [2] of the same molecule?
Answer: 0.235 µM (active)

Question: And the Potency [3]?
Answer: 0.631 µM (active)

Question: For O=C(NCCCNc1nc(Nc2ccc(N3CCOCC3)cc2)ncc1C1CC1)C1CCC1, which Potency [1] is on record?
Answer: 0.118 µM (active)

Question: What about the Potency [2] of the same molecule?
Answer: 0.166 µM (active)

Question: And the Potency [3]?
Answer: inactive

Question: What does the source list for Nc1ccc(Cl)cc1C(=O)c1ccccc1F?
Answer: Potency [1]: inactive; activity (max response) [4]: -12.6%

Question: For C/C=C(\C)C(=O)N[C@@H](c1ccccc1)[C@@H](O)C(=O)O[C@H]1C[C@@]2(O)[C@@H](OC(=O)c3ccccc3)[C@@H]3[C@]4(OC(C)=O)CO[C@@H]4C[C@H](O)[C@@]3(C)C(=O)[C@H](OC(C)=O)C(=C1C)C2(C)C, which Potency [1] is on record?
Answer: 0.0209 µM (active)

Question: And the Potency [2]?
Answer: 0.0235 µM (active)

Question: And the Potency [3]?
Answer: 0.891 µM (active)

Question: Which results are given for C1CCC(NC2CCCCC2)CC1?
Answer: Potency [1]: inactive; Potency [2]: inactive; Potency [3]: inactive

Question: What does the source list for Cc1nnc2n1-c1sc(CCc3ccc(CC(C)C)cc3)cc1C(c1ccccc1Cl)=NC2C (stereo unspecified)?
Answer: Potency [1]: 5.8 µM (active); Potency [2]: 4.11 µM (active); Potency [3]: 8.2 µM (active)
